Assay results published in PubChem BioAssay (NCATS).
Records with an inconclusive call do not appear. Active and inactive are the calls of the source. Unless noted, calls come from the whole dose curve; as a rule, active = well fitted curve in the direction sought with a large enough effect; inconclusive = small, poorly fitted or top-dose-only effect, or another doubt; inactive = no such curve, though single readings can be large; an effect the other way counts as inactive or inconclusive.

Columns and labels:
[1] = biological target: Lysosomal acid glucosylceramidase (Homo sapiens) (UniProt P04062); experiment: Glucocerebrosidase-p2 (AID 348; in the data active = potency below about 10 µM; note: potency is the fitted concentration of half-maximal effect); settings: purified GBA, blue fluorogenic substrate, 40 min
How it was run: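 Normal human glucocerebrosidase (0.2 nM) with blue fluorogenic substrate (80 uM final) in citrate/phosphate pH 5.9 with 10mM sodium taurocholate, 0.01% tween-20; 40 min RT, NaOH/glycine stop; fluorescence Ex 365/Em 440; AC50 from a titration from 0.6 nM upwards.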

[2] = AP1 Signaling Pathway (AID 357; active = well fitted curve in either direction with a large enough effect, not every such curve was filed as active; note: % is set by controls: 0 for no effect and ±100 for the full control effect); settings: ME-180 AP-1-bla reporter, EGF-induced, beta-lactamase ratio, 5 h; at 7.69 µM (top of the series) unless noted
How it was run: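 Modulation of EGF-driven AP-1 transcription was assessed with a beta-lactamase reporter in ME-180 cells. Compound and EC50 EGF were co-incubated 5 hours at 37 °C before 2.5-hour CCF4 loading at room temperature and dual-emission reading.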

[3] = biological target: Cytochrome P450 1A2 (Homo sapiens) (UniProt P05177); experiment: p450-cyp1a2 (AID 410; calls by dose curve; note: potency is the fitted concentration of half-maximal effect;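 for activity change, negative = inhibition: -100% = full effect of reference inhibitor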); settings: recombinant CYP1A2, luciferin-ME demethylation, luminescence; series mostly up to 57 µM
How it was run: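 Luminescent demethylation readout: Luciferin-ME (100uM, equal to Km) turned over by 20nM CYP1A2 for 60 min at room temperature after NADPH regeneration addition, following 10 min compound preincubation. Normalization used 57 uM furafylline as full inhibition.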

[4] = biological target: Glucocorticoid receptor (Homo sapiens) (UniProt P04150); experiment: GR-GFP Redistribution (AID 450;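 active = compounds whose dose series gives a full or clear partial fitted curve of increased nuclear translocation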; note: potency is the fitted concentration of half-maximal effect); settings: U2OS GR-GFP nuclear translocation, laser cytometry, 2 h
[5] = biological target: Glucocorticoid receptor (Homo sapiens) (UniProt P04150); experiment: GR-EFC Redistribution (AID 451; calls by dose curve; note: potency is the fitted concentration of half-maximal effect); settings: CHO-K1 GR-EFC translocation, beta-gal luminescence, 2 h
How it was run: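 CHO-K1 cells expressing nuclear EA and GR-ED fragments of b-gal; compounds titrated up to 46 uM final, 2 h at 37 C. GR nuclear translocation read as complemented b-gal luminescence after 1 h RT detection.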

[6] = biological target: Mitogen-activated protein kinase 10 (Mus musculus) (UniProt Q61831); experiment: JNK3 AlphaScreen Assay (AID 530; active = well fitted curve in either direction with a large enough effect, not every such curve was filed as active;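 note: kinase came from lysate of stimulated human HepG2 cells; signal reports phosphorylation of biotinylated GST-cJun 1-79 at Ser73 with 10 µM ATP; % is set by controls: 0 for no effect and ±100 for the full control effect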); settings: JNK3 lysate, c-Jun phosphorylation; series mostly up to 57.1 µM
How it was run: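 Activity was read by AlphaScreen after JNK3-containing HepG2 lysate (cytokine pre-activated) phosphorylated biotinylated GST-cJun with 10 uM ATP at room temperature. Phospho-Ser73 cJun antibody with Protein-A acceptor beads provided detection.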

[7] = biological target: 3',5'-cyclic-AMP phosphodiesterase 4B (Homo sapiens) (UniProt Q07343); experiment: qHTS Assay for Inhibitors of PDE-IV (AID 607; active = well fitted activation curve with a large enough effect in the main read-out, with a control signal flat, not every such curve was filed as active; note: % of control where 0% means no effect); settings: HEK293 ACTOne CNG channel cells, membrane potential fluorescence; series mostly up to 22.9 µM
How it was run: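 HEK293 ACTOne cells with CNG channel (1000/well), endogenous PDE4; membrane potential dye, compounds up to 22.9 uM final. Fluorescence Ex 535/Em 590; RO 20-1724 (100 uM final) as reference.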

[8] = qHTS Assay for Lipid Storage Modulators (AID 1519; calls by dose curve); settings: Drosophila S3 cells, BODIPY lipid droplet/cell ratio, laser cytometry, cells loaded with oleic acid; for activity change, negative = inhibition: at 57.5 µM (top of the series)
How it was run: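 Cells seeded at 5,000 per well were treated with compounds over a concentration series and loaded with oleic acid (400 uM, as added). Lipid droplet fluorescence (488 nm excitation, 500-530 nm channel) was read by laser-scanning cytometry and normalized to 20 uM Triacsin C.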

[9] = biological target: Dual specificity protein kinase CLK4 (Homo sapiens) (UniProt Q9HAZ1); experiment: qHTS Assay for Inhibitors of CDC-like Kinase 4 (Kinase-Glo Assay) (AID 1770); settings: recombinant Clk4, Kinase-Glo ATP depletion luminescence; series mostly up to 66.7 µM; note: nearly all actives have a fitted effect of over 65% in size; note: potency is the fitted concentration of half-maximal effect
How it was run: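 Substrate mix (RS peptide 100 uM, ATP 1 uM) dispensed, compound pinned in, then Clk4 added to 25 nM final. Incubated 4.5 h at RT; Kinase-Glo reagent added, luminescence read after 5 min.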

[10] = biological target: Dual specificity protein kinase CLK4 (Homo sapiens) (UniProt Q9HAZ1); experiment: qHTS Assay for Inhibitors of CDC-like Kinase 4 (ADP-Glo Assay) (AID 1771); settings: recombinant CLK4, ADP-Glo luminescence; series mostly up to 80 µM; note: nearly all actives have a fitted effect of over 70% in size; note: potency is the fitted concentration of half-maximal effect
How it was run: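 ADP production was read by ADP-Glo luminescence after residual ATP depletion, following 1 h room-temperature reaction of 25 nM Clk4, 1 uM ATP and 100 uM RS peptide with MgCl2, EGTA, DTT and Triton X-100.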

[11] = biological target: Dual specificity protein kinase CLK4 (Homo sapiens) (UniProt Q9HAZ1); experiment: qHTS Assay for Inhibitors of CDC-like Kinase 4 (ADP-FP Assay) (AID 1795); settings: Transcreener ADP fluorescence polarization; series mostly up to 50 µM; note: nearly all actives have a fitted effect of over 60% in size; note: potency is the fitted concentration of half-maximal effect
How it was run: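 Clk4 6.25 nM; RS peptide 100 uM; ATP 1 uM; 25 mM Tris pH 7.5, 10 mM MgCl2; 1 h reaction. ADP detected via antibody/orange tracer FP displacement; TG003 positive control.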

[12] = biological target: Ubiquitin carboxyl-terminal hydrolase 1 (Homo sapiens) (UniProt O94782); experiment: Inhibitors of USP1/UAF1: Pilot qHTS (AID 504865); settings: purified USP1/UAF1, Ub-rhodamine cleavage fluorescence; series mostly up to 54.9 µM;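 note: rhodamine fluorescence freed from ubiquitin-rhodamine substrate followed over time; top concentration of the series differs between compounds; % is set by controls: 0 for no effect and ±100 for the full control effect; nearly all actives have a fitted effect of over 35% in size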
How it was run: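 In 50mM HEPES pH 7.8 containing 0.5mM EDTA, 1mM TCEP, 0.1 mg/ml BSA and 0.01% Tween-20, 1nM USP1/UAF1 is exposed to compound for 15 min, then Ub-Rho (150nM final) is added and fluorescence is read over time.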

[13] = Stat Signaling Pathway (AID 446; active = well fitted curve in either direction with a large enough effect, not every such curve was filed as active;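 note: ME-180 cervical cancer cells given 40 pM IL-6 alongside compound; SIE-controlled beta-lactamase reporter measured as 460/530 nm FRET emission ratio; % is set by controls: 0 for no effect and ±100 for the full control effect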); settings: ME-180 SIE beta-lactamase reporter, IL-6 stimulated, 5 h; at 7.69 µM (top of the series) unless noted
How it was run: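 Normalization used AC90 stimulation (300 pM IL-6) and AC90 inhibition (125 nM pan-JAK inhibitor at 40 pM IL-6). The underlying signal is SIE-driven beta-lactamase in ME-180 cells after 5 h IL-6 exposure with compound.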

[14] = biological target: Cytochrome P450 3A4 (Homo sapiens) (UniProt P08684); experiment: qHTS Assay for Activators of Cytochrome P450 3A4 (AID 885); settings: recombinant CYP3A4, Luciferin-PPXE luminescence, 60 min; series mostly up to 57.1 µM; note: nearly all actives have a fitted effect of over 65% in size
How it was run: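 Human CYP3A4 dealkylates Luciferin-PPXE to luciferin, which luciferase detection converts to light. Substrate was at its KM (25uM), buffer 200mM KPO4, reaction 60 min at RT.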

[15] = qHTS Assay for Identification of Small Molecule Agonists for Hypoxia Response Element Signaling Pathway (AID 914; active = well fitted activation curve with a large enough effect in the signal ratio, with a control signal flat, not every such curve was filed as active; the % refers to the signal ratio; note: potency is the fitted concentration of half-maximal effect); settings: ME-180 (cervical carcinoma) HRE-bla reporter, beta-lactamase ratio, CoCl2, 17 h; activation: stronger effect = higher value
How it was run: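 HRE-bla ME-180 assay for agonist-like enhancement of an EC50 CoCl2 stimulus: 17 h at 37 degrees Celsius, CCF4 for 2.5 h, ratiometric 460/530 nm signal converted to %Activity and fitted to AC50.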

[16] = biological target: Cytochrome P450 3A4 (Homo sapiens) (UniProt P08684); experiment: qHTS Assay for Inhibitors and Substrates of Cytochrome P450 3A4 (AID 884); settings: recombinant CYP3A4, Luciferin-PPXE luminescence; series mostly up to 57.1 µM; note: potency is the fitted concentration of half-maximal effect; nearly all actives have a fitted effect of over 50% in size
How it was run: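 Luminescent readout of luciferin produced by CYP3A4 (20 nM) dealkylation of Luciferin-PPXE, 25 uM (its KM). NADPH-driven reaction ran 60 min at RT after 10 min compound preincubation; data scaled to 57 uM ketoconazole as 100% inhibition.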

[17] = NFAT Signaling Pathway (AID 444; active = well fitted curve in either direction with a large enough effect, not every such curve was filed as active;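 note: carbachol stimulus at about its EC50 of 1 µM final; % is set by controls: 0 for no effect and ±100 for the full control effect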); settings: Jurkat NFAT-bla M1, carbachol, beta-lactamase ratio, 5 h; at 7.69 µM (top of the series) unless noted
How it was run: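 Jurkat cells with NFAT-driven β-lactamase reporter and co-expressed M1 receptor, stimulated with carbachol (final 1 uM, ~EC50), compound titration, 5 h at 37 °C. CCF4 loaded 1 h at RT; 460/530 nm ratio gave %activity and AC50.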

[18] = measured here: cell count channel max response
[19] = measured here: lipid channel max response

Sequence of Glucocorticoid receptor (Homo sapiens) (P04150 whole entry, looked up, the tested form may be a part): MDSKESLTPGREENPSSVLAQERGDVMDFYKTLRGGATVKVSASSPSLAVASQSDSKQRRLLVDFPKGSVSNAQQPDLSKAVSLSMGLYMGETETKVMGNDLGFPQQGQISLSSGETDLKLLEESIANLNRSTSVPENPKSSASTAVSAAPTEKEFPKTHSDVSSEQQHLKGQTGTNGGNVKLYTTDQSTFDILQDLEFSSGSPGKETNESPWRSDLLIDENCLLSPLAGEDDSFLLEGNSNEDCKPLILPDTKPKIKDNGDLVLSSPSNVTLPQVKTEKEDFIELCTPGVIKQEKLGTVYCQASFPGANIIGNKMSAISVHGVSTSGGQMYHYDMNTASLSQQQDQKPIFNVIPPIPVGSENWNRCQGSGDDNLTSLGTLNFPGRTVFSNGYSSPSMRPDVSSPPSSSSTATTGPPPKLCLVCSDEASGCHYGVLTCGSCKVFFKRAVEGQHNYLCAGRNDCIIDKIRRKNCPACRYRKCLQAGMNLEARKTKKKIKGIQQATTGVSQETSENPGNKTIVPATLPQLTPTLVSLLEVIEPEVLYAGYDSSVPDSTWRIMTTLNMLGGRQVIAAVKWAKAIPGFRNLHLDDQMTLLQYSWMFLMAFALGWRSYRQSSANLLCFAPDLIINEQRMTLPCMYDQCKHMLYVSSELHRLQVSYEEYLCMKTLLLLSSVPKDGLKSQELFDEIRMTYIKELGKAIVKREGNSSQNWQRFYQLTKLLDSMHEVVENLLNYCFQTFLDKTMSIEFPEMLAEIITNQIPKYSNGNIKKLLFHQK
Sequence of 3',5'-cyclic-AMP phosphodiesterase 4B (Homo sapiens) (Q07343 whole entry, looked up): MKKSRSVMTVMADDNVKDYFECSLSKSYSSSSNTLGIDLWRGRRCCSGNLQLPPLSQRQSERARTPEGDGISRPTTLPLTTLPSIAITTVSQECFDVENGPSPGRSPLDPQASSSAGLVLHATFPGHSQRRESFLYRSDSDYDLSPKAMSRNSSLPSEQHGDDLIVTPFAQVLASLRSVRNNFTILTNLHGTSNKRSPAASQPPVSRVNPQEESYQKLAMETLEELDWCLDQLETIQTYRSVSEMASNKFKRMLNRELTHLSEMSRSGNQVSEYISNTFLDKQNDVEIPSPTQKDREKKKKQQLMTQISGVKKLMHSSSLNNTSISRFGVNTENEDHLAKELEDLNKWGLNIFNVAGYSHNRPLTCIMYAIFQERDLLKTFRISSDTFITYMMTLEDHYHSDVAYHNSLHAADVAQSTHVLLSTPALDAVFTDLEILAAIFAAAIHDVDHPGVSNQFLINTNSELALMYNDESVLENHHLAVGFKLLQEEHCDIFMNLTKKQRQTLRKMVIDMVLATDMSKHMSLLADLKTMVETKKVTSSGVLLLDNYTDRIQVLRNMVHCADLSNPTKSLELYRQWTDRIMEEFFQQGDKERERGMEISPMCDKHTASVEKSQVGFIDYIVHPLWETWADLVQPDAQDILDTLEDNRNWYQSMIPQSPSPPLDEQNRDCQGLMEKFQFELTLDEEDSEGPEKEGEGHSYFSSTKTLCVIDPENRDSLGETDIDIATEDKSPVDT
Sequence of Lysosomal acid glucosylceramidase (Homo sapiens) (P04062 whole entry, looked up): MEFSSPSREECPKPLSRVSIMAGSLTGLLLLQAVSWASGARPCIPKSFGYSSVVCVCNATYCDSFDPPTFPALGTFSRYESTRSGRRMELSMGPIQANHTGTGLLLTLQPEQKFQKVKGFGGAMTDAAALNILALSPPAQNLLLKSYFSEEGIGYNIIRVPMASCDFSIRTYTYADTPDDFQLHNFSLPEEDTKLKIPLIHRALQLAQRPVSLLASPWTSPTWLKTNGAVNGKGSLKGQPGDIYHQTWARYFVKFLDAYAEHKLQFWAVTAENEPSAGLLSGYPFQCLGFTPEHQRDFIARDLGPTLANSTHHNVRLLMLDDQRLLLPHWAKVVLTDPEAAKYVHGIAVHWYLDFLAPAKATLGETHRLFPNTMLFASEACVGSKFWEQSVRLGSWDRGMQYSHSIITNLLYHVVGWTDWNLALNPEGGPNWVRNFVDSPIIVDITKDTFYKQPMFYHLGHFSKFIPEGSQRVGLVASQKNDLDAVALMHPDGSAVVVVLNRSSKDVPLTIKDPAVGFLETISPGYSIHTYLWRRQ
Sequence of Ubiquitin carboxyl-terminal hydrolase 1 (Homo sapiens) (O94782 whole entry, looked up): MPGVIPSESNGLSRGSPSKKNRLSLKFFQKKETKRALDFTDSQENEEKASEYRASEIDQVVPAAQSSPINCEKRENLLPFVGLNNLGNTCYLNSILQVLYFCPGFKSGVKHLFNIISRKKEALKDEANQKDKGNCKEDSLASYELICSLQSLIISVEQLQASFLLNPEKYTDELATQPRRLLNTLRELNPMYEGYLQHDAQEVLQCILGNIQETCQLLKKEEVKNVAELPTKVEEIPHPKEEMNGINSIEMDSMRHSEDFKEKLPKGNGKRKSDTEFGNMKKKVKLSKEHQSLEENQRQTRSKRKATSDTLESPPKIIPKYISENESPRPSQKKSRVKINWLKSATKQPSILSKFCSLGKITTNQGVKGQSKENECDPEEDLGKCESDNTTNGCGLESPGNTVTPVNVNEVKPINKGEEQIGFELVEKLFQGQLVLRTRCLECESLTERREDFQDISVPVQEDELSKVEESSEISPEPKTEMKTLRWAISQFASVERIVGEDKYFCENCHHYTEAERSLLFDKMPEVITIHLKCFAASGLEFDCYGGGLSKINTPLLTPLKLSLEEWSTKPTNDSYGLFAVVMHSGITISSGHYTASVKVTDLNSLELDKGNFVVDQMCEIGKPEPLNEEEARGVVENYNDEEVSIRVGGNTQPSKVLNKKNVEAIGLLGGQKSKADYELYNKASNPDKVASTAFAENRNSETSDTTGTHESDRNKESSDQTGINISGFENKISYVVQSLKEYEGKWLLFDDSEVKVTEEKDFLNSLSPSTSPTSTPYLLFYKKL
Sequence of Cytochrome P450 3A4 (Homo sapiens) (P08684 whole entry, looked up): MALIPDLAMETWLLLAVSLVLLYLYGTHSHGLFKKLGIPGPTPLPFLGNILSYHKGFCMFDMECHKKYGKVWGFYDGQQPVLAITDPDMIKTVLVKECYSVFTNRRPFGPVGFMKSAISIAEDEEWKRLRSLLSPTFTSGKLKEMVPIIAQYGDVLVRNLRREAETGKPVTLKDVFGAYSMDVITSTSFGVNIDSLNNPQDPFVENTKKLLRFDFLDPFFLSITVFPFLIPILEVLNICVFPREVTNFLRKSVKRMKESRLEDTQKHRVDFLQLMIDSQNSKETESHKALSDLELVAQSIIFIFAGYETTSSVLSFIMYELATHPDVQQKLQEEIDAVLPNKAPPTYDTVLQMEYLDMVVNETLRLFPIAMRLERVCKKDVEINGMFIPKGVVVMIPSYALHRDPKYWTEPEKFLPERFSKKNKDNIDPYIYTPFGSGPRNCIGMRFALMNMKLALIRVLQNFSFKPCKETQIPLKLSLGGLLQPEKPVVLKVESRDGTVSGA
Sequence of Cytochrome P450 1A2 (Homo sapiens) (P05177 whole entry, looked up): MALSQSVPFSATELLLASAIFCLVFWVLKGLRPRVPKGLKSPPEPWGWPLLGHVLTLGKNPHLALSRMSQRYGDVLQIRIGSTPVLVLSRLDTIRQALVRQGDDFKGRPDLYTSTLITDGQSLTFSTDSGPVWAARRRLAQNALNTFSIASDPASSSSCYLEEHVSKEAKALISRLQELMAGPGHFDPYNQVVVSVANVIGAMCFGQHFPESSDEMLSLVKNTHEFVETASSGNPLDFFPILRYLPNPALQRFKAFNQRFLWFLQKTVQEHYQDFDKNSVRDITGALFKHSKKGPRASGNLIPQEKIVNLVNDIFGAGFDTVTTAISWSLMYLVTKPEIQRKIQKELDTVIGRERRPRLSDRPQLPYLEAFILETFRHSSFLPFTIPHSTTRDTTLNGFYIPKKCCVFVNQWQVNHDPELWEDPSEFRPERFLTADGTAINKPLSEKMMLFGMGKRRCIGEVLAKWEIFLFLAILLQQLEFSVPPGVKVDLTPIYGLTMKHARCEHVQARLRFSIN
Sequence of Dual specificity protein kinase CLK4 (Homo sapiens) (Q9HAZ1 whole entry, looked up): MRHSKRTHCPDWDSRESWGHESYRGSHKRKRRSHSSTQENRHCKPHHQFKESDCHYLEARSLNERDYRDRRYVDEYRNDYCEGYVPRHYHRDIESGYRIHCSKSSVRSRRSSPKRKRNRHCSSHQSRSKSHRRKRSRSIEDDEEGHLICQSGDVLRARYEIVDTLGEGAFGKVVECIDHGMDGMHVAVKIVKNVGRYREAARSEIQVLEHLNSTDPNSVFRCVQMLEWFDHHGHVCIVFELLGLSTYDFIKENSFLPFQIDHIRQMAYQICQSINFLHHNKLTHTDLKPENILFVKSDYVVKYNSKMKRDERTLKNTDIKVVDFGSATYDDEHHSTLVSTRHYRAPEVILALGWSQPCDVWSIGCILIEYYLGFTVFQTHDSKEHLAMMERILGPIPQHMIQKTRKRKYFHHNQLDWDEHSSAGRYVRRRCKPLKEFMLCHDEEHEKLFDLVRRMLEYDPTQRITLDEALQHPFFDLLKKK

O=c1c(-c2ccc(F)cc2)nc2cnc(N3CCOCC3)nc2n1C1CC1
inactive: Potency [1] > 11.4 µM | activity change, negative = inhibition [2] 16.2% | Potency [3] | Potency [4] > 9.22 µM | Potency [5] > 46 µM | Potency [6] | Potency [7] | activity change, negative = inhibition [8] 5.31% | Potency [9] | Potency [10] | Potency [11] | Potency [12]
17.4%: max response [8, 18]
19.7%: max response [8, 19]

COCCn1c(=O)c(-c2cccs2)nc2cnc(N3CCN(C)CC3)nc21
19.9%: max response [8, 19]
inactive: Potency [1] > 11.4 µM | activity, negative = inhibition [13] 12% | Potency [4] > 9.22 µM | Potency [5] > 46 µM | Potency [6] | Potency [7] | Potency [14] | activity change, negative = inhibition [8] 1.3% | Potency [9] | Potency [10] | Potency [11] | Potency [12]
active: Potency [3] 15.8 µM | Potency [15] 2.51 µM
18.6%: max response [8, 18]

CN1CCN(c2ncnc3ccc(-c4cccc(NS(C)(=O)=O)c4)cc23)CC1
-16%: max response [8, 19]
-11.5%: max response [8, 18]
active: Potency [3] 25.1 µM | Potency [9] 6.31 µM | Potency [10] 7.94 µM | Potency [11] 10 µM
inactive: Potency [1] > 11.4 µM | activity, negative = inhibition [13] -16.1% | Potency [4] > 46 µM | Potency [5] > 46 µM | Potency [6] | Potency [14] | activity change, negative = inhibition [8] -4.99% | Potency [12]

Cc1ccccc1-c1cncnc1N1CCN(C)CC1
inactive: Potency [1] > 11.4 µM | activity change, negative = inhibition [2] 7.79% | activity, negative = inhibition [13] 11.4% | Potency [4] > 46 µM | Potency [5] > 46 µM | Potency [7] | Potency [14] | activity change, negative = inhibition [8] 4.3% | Potency [9] | Potency [10] | Potency [11]
active: Potency [3] 15.8 µM | Potency [16] 1.58 µM
8.66%: max response [8, 19]
4.53%: max response [8, 18]

COCCn1c(=O)c(-c2ccccc2)nc2cnc(Nc3cccc(OC)c3)nc21
active: Potency [3] 3.98 µM
0.127%: max response [8, 19]
inactive: Potency [1] > 11.4 µM | activity change, negative = inhibition [17] -5.93% | activity, negative = inhibition [13] -18.3% | Potency [4] > 9.22 µM | Potency [5] > 46 µM | Potency [6] | activity change, negative = inhibition [8] 1.38% | Potency [9] | Potency [10] | Potency [11] | Potency [12]
-0.938%: max response [8, 18]

COc1ccc(-n2c(=O)c(CCc3ccccc3)nc3cnc(N4CCN(C)CC4)nc32)cc1
inactive: Potency [1] > 11.4 µM | activity change, negative = inhibition [2] -22.3% | Potency [3] | activity change, negative = inhibition [17] -24% | activity, negative = inhibition [13] -10.4% | Potency [4] > 9.22 µM | Potency [5] > 46 µM | Potency [7] | Potency [14] | activity change, negative = inhibition [8] 2.13% | Potency [9] | Potency [10] | Potency [11] | Potency [12]
12.5%: max response [8, 19]
12.7%: max response [8, 18]
